Compounds with a hit are over-represented: about 7.5% of the library has one in this group of screens.
SMN2 splice up: qHTS Assay for Enhancers of SMN2 Splice Variant Expression; HEK293 SMN2-luciferase splicing reporter, luminescence, 30-36 h; Potency, µM (top dose mostly 46.1 µM), for inactives: at the highest dose activity change, positive = activation, usual class: activators; actives 2.8% (n = 210,000); AID 1458, 2008; also: % of control where 0% means no effect; nearly all actives have a fitted effect of over 55% in size
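HEK293 cells carry an SMN2 minigene-luciferase reporter in which exon 7 inclusion puts luciferase in frame. Cells were seeded at 2000 cells/well, attached for 10-12 hours, then exposed to compounds for 30-36 hours at 37C before ONE-Glo luminescence.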
NPC1 prom act: qHTS Assay for NPC1 Promoter Activators; Huh7 NPC1 promoter luciferase reporter, 24 h; Potency, µM (highest dose often 9.22 µM), for inactives: at the top dose activation, hits mostly activators; actives 2.4% (n = 320,000); also: % of control where 0% means no effect; nearly all actives have a fitted effect of over 60% in size
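NPC1 promoter–luciferase Huh7 cells; 24 h compound; luminescence.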
ELG1 genotox: qHTS screen for small molecules that induce genotoxicity in human embryonic kidney (HEK293T) cells expressing luciferase-tagged ELG1; HEK293T ELG1-luciferase reporter, luminescence, 16 h; Potency, µM (series often up to 46 µM), for inactives: at the highest dose activity change, positive = activation, most hits filed as activators; actives 1.3% (n = 330,000); also: % of control where 0% means no effect; nearly all actives have a fitted effect of over 60% in size
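Luminescence read-out: rising ELG1-luciferase signal, reflecting elevated ELG1 protein under genetic stress, flags genotoxic compounds. Cells were treated for 16 hr at 37 °C before ONE-Glo detection.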
Rab9 promoter act: qHTS Assay for Rab9 Promoter Activators; AID 485297, 2010; Huh7 Rab9 promoter-luciferase reporter, luminescence, 24 h; Potency, µM (doses to about 9.22 µM), for inactives: at the top dose activation, negative = inhibition, hits mostly activators; actives 2.8% (n = 320,000); also: % of control where 0% means no effect; nearly all actives have a fitted effect of over 60% in size
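Quantitative HTS format; Huh7 Rab9-luciferase reporter cells (1500/well) receive compound 2 h post-plating, incubate 24 h at 37 °C, then get luciferase reagent for 10 min before luminescence reading.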
FLuc counter: qHTS profiling assay for firefly luciferase inhibitor/activator using purifed enzyme and Km concentrations of substrates (counterscreen for miR-21 project) | purified FLuc, Km substrates, luminescence inhibition | Potency, µM (doses to about 57.5 µM), inactives show at the highest dose activity change, negative = inhibition, actives largely listed as inhibitors | actives 6.9% (n = 360,000) | AID 588342, 2011;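 also: plate controls were vehicle for no effect and reference inhibitor for full effect; nearly all actives have a fitted effect of over 55% in size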
Target sequence (P08659 whole entry, looked up): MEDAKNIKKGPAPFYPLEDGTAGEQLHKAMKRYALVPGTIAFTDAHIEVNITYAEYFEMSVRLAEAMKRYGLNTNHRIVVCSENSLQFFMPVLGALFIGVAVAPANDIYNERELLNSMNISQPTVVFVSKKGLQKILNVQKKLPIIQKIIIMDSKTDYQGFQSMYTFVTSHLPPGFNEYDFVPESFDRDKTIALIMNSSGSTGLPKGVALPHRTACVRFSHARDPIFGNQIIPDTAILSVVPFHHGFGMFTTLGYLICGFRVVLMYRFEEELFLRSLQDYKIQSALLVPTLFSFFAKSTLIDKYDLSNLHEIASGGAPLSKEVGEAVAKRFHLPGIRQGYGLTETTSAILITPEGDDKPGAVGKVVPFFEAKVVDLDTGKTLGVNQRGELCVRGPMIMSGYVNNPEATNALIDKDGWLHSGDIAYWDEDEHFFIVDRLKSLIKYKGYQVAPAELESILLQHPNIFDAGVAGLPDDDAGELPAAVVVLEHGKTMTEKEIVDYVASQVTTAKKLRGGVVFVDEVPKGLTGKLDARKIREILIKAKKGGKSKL
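Purified P. pyralis luciferase (10nM final) with 10uM D-luciferin and 10uM ATP (Km levels) in 50mM Tris acetate pH 7.5, 10mM Mg acetate, 0.01% Tween-20, 0.05% BSA; qHTS 6-point titration, ~60 µM downward; luminescence read.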
* marks the source's active call; other numbers are inactive results. Calls follow the shape of the dose curve; as a rule, active = well fitted curve in the direction sought with a large enough effect; inconclusive = small, poorly fitted or top-dose-only effect, or another doubt; inactive = no such curve, though single readings can be large; an effect the other way counts as inactive or inconclusive. Potency is read from the fitted curve at half-maximal effect.

How did O=C(Nc1ccc2c(c1)OCO2)c1ccccc1 do in these assays?
NPC1 prom act: 1.8µM*; ELG1 genotox: inconclusive; Rab9 promoter act: 1.1µM*; FLuc counter: 9.5µM*

What do the screens show for `Cc1c(C(=O)Oc2ccc(F)cc2)sc2ncn(Cc3cccc(F)c3)c(=O)c12`?
SMN2 splice up: inconclusive; NPC1 prom act: -5%; ELG1 genotox: 3%; Rab9 promoter act: -13%; FLuc counter: 3%

How did COC(=O)Cc1[nH]n(-c2nc3ccccc3s2)c(=O)c1C(C)=Nc1ccc(Cl)cc1 do in these assays?
NPC1 prom act: -44%; ELG1 genotox: 2%; Rab9 promoter act: -58%; FLuc counter: 12µM*

Results for O=C(CCN1C(=O)c2ccccc2C1=O)Nc1ccc2c(c1)OCCO2 ?
SMN2 splice up: -16%; NPC1 prom act: 3%; ELG1 genotox: 4%; Rab9 promoter act: -5%; FLuc counter: -16%

What do the screens show for `CN(C)c1ccc(/C=N/NC(=O)CSc2ccccn2)cc1`?
NPC1 prom act: 27%; ELG1 genotox: inconclusive; Rab9 promoter act: inconclusive; FLuc counter: 12µM*

Results for N/C(=N\OC(=O)c1cccc2ccccc12)c1cccc([N+](=O)[O-])c1 ?
SMN2 splice up: 13%; NPC1 prom act: 12%; ELG1 genotox: 1%; Rab9 promoter act: 15%; FLuc counter: inconclusive

How did COCCN(C(=O)CCc1ccc(OC)cc1)c1nnc(-c2ccncc2)s1 do in these assays?
NPC1 prom act: 0%; ELG1 genotox: -1%; Rab9 promoter act: -2%; FLuc counter: 0%

What do the screens show for `O=C(COc1ccc(Cl)cc1Br)Nc1cccc(S(=O)(=O)N2CCCC2)c1`?
NPC1 prom act: 9%; ELG1 genotox: -6%; Rab9 promoter act: -1%; FLuc counter: 2.7µM*

What do the screens show for `CCOc1ccc(N=C(/C(C(=O)C(=O)N2CCOCC2)=C(\O)c2ccccc2)c2ccccc2)cc1`?
SMN2 splice up: 13µM*; NPC1 prom act: inconclusive; ELG1 genotox: inconclusive; Rab9 promoter act: inconclusive; FLuc counter: inconclusive

What do the screens show for `Cc1cccn2cc(CSc3ccccc3N)nc12`?
SMN2 splice up: inconclusive; NPC1 prom act: 2.2µM*; ELG1 genotox: 6.5µM*; Rab9 promoter act: 2.5µM*; FLuc counter: 6µM*

How did CCS(=O)(=O)N1Cc2ccccc2CC1C(=O)Nc1nccs1 (configuration not stated) do in these assays?
SMN2 splice up: 18µM*; NPC1 prom act: 0%; ELG1 genotox: inconclusive; Rab9 promoter act: 5%; FLuc counter: inconclusive

What do the screens show for `COC(=O)c1sc(N(C)C)c(C#N)c1-c1ccccc1`?
NPC1 prom act: 0%; ELG1 genotox: 5%; Rab9 promoter act: 1%; FLuc counter: -2%

Results for Cc1ccc2oc(-c3cc(NC(=O)c4ccco4)ccc3Cl)nc2c1 ?
SMN2 splice up: -10%; FLuc counter: inconclusive

How did O=C(N/N=C/c1cccc(NC(=O)c2ccc(Cl)cc2)c1)c1ccc(O)cc1 do in these assays?
NPC1 prom act: 2.5µM*; ELG1 genotox: -2%; Rab9 promoter act: 4µM*; FLuc counter: 1.3µM*

What do the screens show for `COc1cccc(C(=O)NC(=O)Nc2cc(C)[nH]n2)c1`?
NPC1 prom act: 2µM*; ELG1 genotox: inconclusive; Rab9 promoter act: 1.6µM*; FLuc counter: 9.5µM*

Results for CCS(=O)(=O)N1CCN(Cc2ccc([N+](=O)[O-])cc2)CC1 ?
SMN2 splice up: -13%; NPC1 prom act: -1%; ELG1 genotox: 0%; Rab9 promoter act: -5%; FLuc counter: 0%

How did CC(C)c1ccc(/C=C/C(=O)n2nnc3ccccc32)cc1 do in these assays?
SMN2 splice up: -10%; FLuc counter: 1.7µM*

Results for CCCn1c(N)c(C(=O)COC(=O)c2c(C)noc2C)c(=O)n(C)c1=O ?
SMN2 splice up: -25%; NPC1 prom act: -1%; ELG1 genotox: -3%; Rab9 promoter act: -5%; FLuc counter: -4%

How did CC1(C)CC(NC(=S)Nc2ccc(S(N)(=O)=O)cc2)CC(C)(C)N1 do in these assays?
SMN2 splice up: 11%; NPC1 prom act: 0%; ELG1 genotox: -3%; Rab9 promoter act: 0%; FLuc counter: 1%

What do the screens show for `CN(C)c1c2ccccc2nc2c(F)c(F)c(F)c(F)c12`?
SMN2 splice up: 15%; NPC1 prom act: -19%; ELG1 genotox: 1%; Rab9 promoter act: -4%; FLuc counter: 2%

Results for Cc1cc(Cl)c2oc(C(=O)N3CCN(c4cccc(C)n4)CC3)c(C)c2c1 ?
NPC1 prom act: 3.5µM*; ELG1 genotox: inconclusive; Rab9 promoter act: inconclusive; FLuc counter: 15µM*

Results for O=C(NCc1ccc2c(c1)OCO2)Oc1ccccc1 ?
SMN2 splice up: -21%; NPC1 prom act: -3%; ELG1 genotox: -11%; Rab9 promoter act: -6%; FLuc counter: inconclusive

What do the screens show for `COc1ccc2nc(SCC(=O)Nc3ccc(S(=O)(=O)Nc4nccc(C)n4)cc3)[nH]c2c1`?
SMN2 splice up: -14%; NPC1 prom act: -5%; ELG1 genotox: -2%; Rab9 promoter act: -2%; FLuc counter: inconclusive

What do the screens show for `CC(=O)Nc1ccc2[nH]c(C)cc(=O)c2c1`?
SMN2 splice up: 2%; NPC1 prom act: -3%; ELG1 genotox: -1%; Rab9 promoter act: -3%; FLuc counter: 4%

What do the screens show for `O=C(Nc1nnc(-c2ccc(Cl)cc2)o1)c1cccc(N2C(=O)CCC2=O)c1`?
SMN2 splice up: 12%; NPC1 prom act: 2%; ELG1 genotox: 1%; Rab9 promoter act: 1%; FLuc counter: 12µM*

Results for Cc1ccc(C2C(C=Nc3c(C)n(C)n(-c4ccccc4)c3=O)=C(c3ccccc3)Oc3ccccc32)cc1 (configuration not stated) ?
SMN2 splice up: 0%; NPC1 prom act: -2%; ELG1 genotox: -7%; Rab9 promoter act: -1%; FLuc counter: 0%

What do the screens show for `CCCCc1ccc(-c2ccc(Br)cc2)nc1`?
SMN2 splice up: 3.5µM*; NPC1 prom act: 1.3µM*; ELG1 genotox: inconclusive; Rab9 promoter act: 1µM*; FLuc counter: 1.2µM*

What do the screens show for `Cc1[nH]c2ccccc2c1C(=O)CSc1nc2ccccc2[nH]1`?
SMN2 splice up: 17%; NPC1 prom act: 28%; ELG1 genotox: 0%; Rab9 promoter act: 25%; FLuc counter: inconclusive

Results for O=C(NCCc1c[nH]c2ccccc12)C(=O)NCC1OCCCN1S(=O)(=O)c1cc(F)ccc1F (configuration not stated) ?
SMN2 splice up: -13%; NPC1 prom act: -4%; ELG1 genotox: -21%; Rab9 promoter act: -5%; FLuc counter: -1%

Results for CCOC(=O)c1ccc(NC(=O)c2cn(-c3ccccc3)nc2-c2ccc(OC)c(OC)c2)cc1 ?
SMN2 splice up: 10%; FLuc counter: -1%

How did Cc1cccc(/C(N)=N/OC(=O)COc2ccccc2Cl)c1 do in these assays?
SMN2 splice up: inconclusive; NPC1 prom act: 22%; ELG1 genotox: inconclusive; Rab9 promoter act: 16%; FLuc counter: 19µM*

What do the screens show for `COc1ccc(NC(=O)CN2C(=O)CC(C)S(=O)(=O)c3ccccc32)cc1` (configuration not stated)?
NPC1 prom act: 0%; ELG1 genotox: 5%; Rab9 promoter act: -1%; FLuc counter: 0%

Results for Oc1ccccc1-c1nnc(COc2ccc(Cl)cc2Cl)o1 ?
SMN2 splice up: inconclusive; NPC1 prom act: -1%; ELG1 genotox: 13µM*; Rab9 promoter act: 19%; FLuc counter: inconclusive

Source: PubChem BioAssay
